Test results published in PubChem BioAssay (NCATS).
Inconclusive results are not listed. Calls of active or inactive are those of the source. Unless noted, calls come from the whole dose curve; as a rule, active = well fitted curve in the direction sought with a large enough effect in the repeat runs; inconclusive = weak or mixed curves; inactive = no such curve, though single readings can be large; an effect the other way counts as inactive or inconclusive.

Biological target: Calcium and integrin-binding protein 1 (Homo sapiens) (UniProt Q99828)
Experiment: Primary qHTS for Identification of Calcium Integrin Binding Protein 1 (CIB1) Competitor (AID 1508620; active = well fitted curve in the direction sought with a large enough effect; an effect the other way counts as inactive or inconclusive;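 note: GST tagged CIB1 binding a fluorescein labelled alphaIIb integrin peptide tracer; top concentration of the series differs between compounds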)
Conditions: CIB1-GST / FITC-alphaIIb peptide fluorescence polarization; series mostly up to 114 µM; activity change, negative = inhibition: at the top concentration
Procedure, shortened: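 Fluorescence polarization competition: CIB1-GST (1 uM final) preincubated with compound 15 min at room temperature, then FITC-labeled alphaIIb peptide (100 nM final) added for another 15 min. Polarization read at Ex 480/Em 540.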
% is set by controls: 0 for no effect and ±100 for the full control effect.

Chain of Calcium and integrin-binding protein 1 (Homo sapiens) (Q99828 whole entry, looked up): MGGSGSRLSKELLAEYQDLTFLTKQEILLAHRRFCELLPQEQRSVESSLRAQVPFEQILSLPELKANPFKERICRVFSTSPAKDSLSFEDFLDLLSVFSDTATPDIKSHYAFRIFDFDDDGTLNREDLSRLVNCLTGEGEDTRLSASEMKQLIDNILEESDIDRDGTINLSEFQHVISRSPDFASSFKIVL

SMILES	activity change, negative = inhibition	Potency
COc1ccc(CCN(C)CCCOc2nsc(-c3ccccc3)n2)cc1OC	6.82% (inactive)	–
COc1cccc(OCCCN)c1-c1cc(Nc2cnc(C#N)cn2)n[nH]1	4.73% (inactive)	–
Cn1cc(-c2ccc(F)c(C(F)(F)F)c2)nc1C1CCN(c2ncnc3[nH]ncc23)CC1	–	inactive
O=C(NNc1nc2cc(F)ccc2n2cccc12)c1cnccn1	-7.76% (inactive)	–
CCCc1ccc(OCC(=O)N(Cc2nc(-c3cccnc3)no2)C(C)C)cc1	0.0245% (inactive)	–
c1cc(NCCc2c[nH]c3ccccc23)cc(Nc2ccncc2)c1	-15.1% (inactive)	–
Cc1c(NC(=O)c2cc3c(s2)CCCC3)cccc1-c1cn(C)c(=O)c(Nc2ccc(C3C(=O)N(C)CCN3C)cc2)n1 (stereo not drawn)	-9.86% (inactive)	–
Cc1ccc(C(=O)Nc2ccc(CN3CCN(C)CC3)c(C(F)(F)F)c2)cc1C#Cc1cnc2[nH]ncc2c1	-12.3% (inactive)	–
CCCCC1CCN(CCCN2C(=O)CCc3ccccc32)CC1	-4.72% (inactive)	–
CS(=O)(=O)Nc1ccc2oc3c(OC(F)F)ccc(C(=O)Nc4c(Cl)cncc4Cl)c3c2c1	-9.47% (inactive)	–
COc1ccc2c(c1)C(C(=O)N(Cc1ccc(N(C)C)cc1)c1ccc(C(C)C)cc1)CCC2 (stereo not drawn)	-0.926% (inactive)	–
COc1ccc(CN2CCN(C(=O)CCNC(=O)c3ccc(C(C)(C)C)cc3)CC2)cc1	6.33% (inactive)	–
CCN(CC)CCCS(=O)(=O)N[C@H](CCc1ccccc1)c1nc(Cc2ccc(Br)cc2)no1	-6.59% (inactive)	–
Nc1ncnc2c1c(-c1ccc(Oc3ccccc3)cc1)nn2[C@@H]1CCCNC1	1.83% (inactive)	–
COc1ccc(-c2ccc3c(N4CCOCC4C)nc(N4CCOCC4C)nc3n2)cc1CO (stereo not drawn)	-5.4% (inactive)	–
CCOC(=O)C1=Cc2ccc(C(F)(F)C(F)(F)F)cc2N=C(N)C1	-3.16% (inactive)	–
Cc1ccc(NC(=O)C(C)C)cc1C1CCN(Cc2ccc(Oc3ccc(F)c(F)c3)cc2)CC1	3.61% (inactive)	–
O=C(Nc1ccccc1Br)NC1CCN(c2ccc(C(F)(F)F)cn2)C1 (stereo not drawn)	1.17% (inactive)	–
O=S1(=O)CCN(Cc2cc(NCC3CCOCC3)c3[nH]c(-c4ccccc4)cc3c2)CC1	-12% (inactive)	–
COc1ccccc1N1CCN(c2ncnc3n[nH]c(Br)c23)CC1	3.68% (inactive)	–
CNC(=O)c1ccc2c(c1)CCO[C@H]2CCN1CCN(c2ccc(OC)cc2)CC1	4.83% (inactive)	–
CC(C)S(=O)(=O)Nc1ccc(F)c(C(=O)c2c[nH]c3ncc(-c4cccnc4)cc23)c1F	-11.7% (inactive)	–
N#Cc1ccc(COC[C@H]2O[C@@H](n3c(NCc4ccc(Cl)c(Cl)c4)nc4c(N)ncnc43)[C@H](O)[C@@H]2O)cc1	1.23% [at 57.7 µM] (inactive)	–
c1cc(NC2CCNCC2)nc(-c2cnc3ccccn23)c1	-10.8% (inactive)	–

Biological target: Cytochrome P450 2D6 (Homo sapiens) (UniProt P10635)
Experiment: Cytochrome P450 family 2 subfamily D member 6 (CYP2D6) small molecule antagonists: luciferase biochemical (cell-free) qHTS assay (AID 1645840); note: nearly all actives have a fitted effect of over 55% in size; note: potency is the fitted concentration of half-maximal effect
Conditions: P450-Glo CYP2D6 enzyme, luciferin luminescence, 1 h; series mostly up to 57.4 µM; activity change, negative = inhibition: at the top concentration
Procedure, shortened: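 P450-Glo luminescent screen: recombinant CYP2D6 enzyme–proluciferin substrate mix preincubated with compound 10 min at room temperature, then NADPH regeneration added for 1 h at room temperature. Detection reagent added for 20 min; luciferin light read as relative luminescence units.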

Chain of Cytochrome P450 2D6 (Homo sapiens) (P10635 whole entry, looked up): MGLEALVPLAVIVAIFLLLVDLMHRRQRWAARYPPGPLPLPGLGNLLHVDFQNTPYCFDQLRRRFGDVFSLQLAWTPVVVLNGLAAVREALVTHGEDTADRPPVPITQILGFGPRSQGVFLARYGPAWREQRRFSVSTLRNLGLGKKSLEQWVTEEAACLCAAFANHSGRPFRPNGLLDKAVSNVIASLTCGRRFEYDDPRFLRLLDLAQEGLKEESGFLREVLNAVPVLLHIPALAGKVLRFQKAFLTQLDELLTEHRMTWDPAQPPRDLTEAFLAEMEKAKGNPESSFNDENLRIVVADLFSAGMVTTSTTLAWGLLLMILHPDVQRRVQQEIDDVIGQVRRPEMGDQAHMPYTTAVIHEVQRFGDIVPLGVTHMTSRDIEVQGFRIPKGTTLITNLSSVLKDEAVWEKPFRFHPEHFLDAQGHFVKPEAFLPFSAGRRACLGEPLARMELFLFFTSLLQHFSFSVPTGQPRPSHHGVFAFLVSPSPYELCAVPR

SMILES	Potency	activity change, negative = inhibition
NC(=O)N1CCC(CC(=O)N2CCC(C3c4ncc(Br)cc4CCc4cc(Cl)cc(Br)c43)CC2)CC1 (stereo not drawn)	16.9 µM (active)	–
O=C(CCl)Nc1cccc(NC2=NS(=O)(=O)c3ccccc32)c1	–	-4.84% (inactive)
O=S(=O)(c1ccc(Cl)cc1)N1CCN(c2ccnc3cc(Cl)ccc23)CC1	8.49 µM (active)	–
Nc1nc2c(s1)CCN(Cc1ccc(Cl)cc1)CC2	1.9 µM (active)	–
Fc1ccc(N2CCCCC2)c(NC(=S)c2ccncc2)c1	1.69 µM (active)	–
Fc1ccc2c(CCNCc3cccc(OCC(F)(F)C(F)F)c3)c[nH]c2c1	0.0477 µM (active)	–
Nc1ncnc2c1c(-c1ccc(Cl)cc1)nn2-c1cccc(-c2cnnn2Cc2cccc(-c3ccccc3)c2)c1	–	9.49% (inactive)
Fc1ccc(-c2nc(-c3c(F)cccc3F)[nH]c2-c2ccncc2)cc1	2.68 µM (active)	–
CCC[C@H](N[C@H]1CCc2cc(F)cc(F)c2C1)C(=O)Nc1cn(C(C)(C)CNCC(C)(C)C)cn1	–	-20% (inactive)
Cc1cc(F)ccc1[C@H]1C[C@@H](N2CCN3C(=O)CC[C@H]3C2)CCN1C(=O)N(C)[C@H](C)c1cc(C(F)(F)F)cc(C(F)(F)F)c1	13.5 µM (active)	–
CCCC(Nc1nc(-c2ccc(NC(=O)NCC)c(OC)c2)ncc1C)c1cccnc1 (stereo not drawn)	5.35 µM (active)	–
COc1ccccc1N1CCN(CC[C@@](C)(C(=O)C2CCCCC2)c2ccccc2)CC1	12 µM (active)	–
Cc1cc2sc(NC(=O)Cc3ccccc3)nc2cc1Cl	–	4.06% (inactive)
Cc1nnc(-c2ccc(-c3ccc(C(=O)Nc4ccc(O)c(N5CCN(C)CC5)c4)cc3)c(C)c2)o1	–	-7.51% (inactive)
CCN1C(C)(C)CC(Oc2ccc(C(=O)Nc3ccc(NC(=O)Nc4cc(C(C)(C)C)on4)cc3)nc2)CC1(C)C	19 µM (active)	–
COc1ccc(CCN(C)CCCOc2nsc(-c3ccccc3)n2)cc1OC	1.51 µM (active)	–
COc1cccc(OCCCN)c1-c1cc(Nc2cnc(C#N)cn2)n[nH]1	6.74 µM (active)	–
Cn1cc(-c2ccc(F)c(C(F)(F)F)c2)nc1C1CCN(c2ncnc3[nH]ncc23)CC1	–	12% (inactive)
O=C(NNc1nc2cc(F)ccc2n2cccc12)c1cnccn1	–	-24% (inactive)
CCCc1ccc(OCC(=O)N(Cc2nc(-c3cccnc3)no2)C(C)C)cc1	19 µM (active)	–

SMILES	Potency	activity change, negative = inhibition
c1cc(NCCc2c[nH]c3ccccc23)cc(Nc2ccncc2)c1	0.477 µM (active)	–
Cc1c(NC(=O)c2cc3c(s2)CCCC3)cccc1-c1cn(C)c(=O)c(Nc2ccc(C3C(=O)N(C)CCN3C)cc2)n1 (stereo not drawn)	–	-11.2% (inactive)
Cc1ccc(C(=O)Nc2ccc(CN3CCN(C)CC3)c(C(F)(F)F)c2)cc1C#Cc1cnc2[nH]ncc2c1	16.9 µM (active)	–
CCCCC1CCN(CCCN2C(=O)CCc3ccccc32)CC1	0.756 µM (active)	–
CS(=O)(=O)Nc1ccc2oc3c(OC(F)F)ccc(C(=O)Nc4c(Cl)cncc4Cl)c3c2c1	12 µM (active)	–
COc1ccc2c(c1)C(C(=O)N(Cc1ccc(N(C)C)cc1)c1ccc(C(C)C)cc1)CCC2 (stereo not drawn)	–	2.3% (inactive)
COc1ccc(CN2CCN(C(=O)CCNC(=O)c3ccc(C(C)(C)C)cc3)CC2)cc1	15.1 µM (active)	–
CCN(CC)CCCS(=O)(=O)N[C@H](CCc1ccccc1)c1nc(Cc2ccc(Br)cc2)no1	6.01 µM (active)	–
Nc1ncnc2c1c(-c1ccc(Oc3ccccc3)cc1)nn2[C@@H]1CCCNC1	15.1 µM (active)	–
COc1ccc(-c2ccc3c(N4CCOCC4C)nc(N4CCOCC4C)nc3n2)cc1CO (stereo not drawn)	–	-24.8% (inactive)
CCOC(=O)C1=Cc2ccc(C(F)(F)C(F)(F)F)cc2N=C(N)C1	3.01 µM (active)	–
Cc1ccc(NC(=O)C(C)C)cc1C1CCN(Cc2ccc(Oc3ccc(F)c(F)c3)cc2)CC1	5.35 µM (active)	–
O=C(Nc1ccccc1Br)NC1CCN(c2ccc(C(F)(F)F)cn2)C1 (stereo not drawn)	10.7 µM (active)	–
O=S1(=O)CCN(Cc2cc(NCC3CCOCC3)c3[nH]c(-c4ccccc4)cc3c2)CC1	12 µM (active)	–
COc1ccccc1N1CCN(c2ncnc3n[nH]c(Br)c23)CC1	–	-29.8% (inactive)
CNC(=O)c1ccc2c(c1)CCO[C@H]2CCN1CCN(c2ccc(OC)cc2)CC1	–	-15.3% (inactive)
CC(C)S(=O)(=O)Nc1ccc(F)c(C(=O)c2c[nH]c3ncc(-c4cccnc4)cc23)c1F	5.35 µM (active)	–
N#Cc1ccc(COC[C@H]2O[C@@H](n3c(NCc4ccc(Cl)c(Cl)c4)nc4c(N)ncnc43)[C@H](O)[C@@H]2O)cc1	10.7 µM (active)	–
c1cc(NC2CCNCC2)nc(-c2cnc3ccccn23)c1	15.1 µM (active)	–
